CHOP inhibitor = CHOP inhibition in unfolded protein response; CHO-K1 CHOP-promoter luciferase, tunicamycin-induced, 15-18 h; inhibition, % at 10 µM; 3.8% of 220,000 active; AID 2732;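 active = compounds that reduced the stress-induced luciferase reporter signal by more than about 70% of percent inhibition, limit read from the data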;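 also: 0% = tunicamycin plus vehicle and 100% = wells without tunicamycin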
L major viab = inhibitors of Leishmania major promastigote growth; Leishmania major promastigotes, resazurin fluorescence viability; inhibition, % at 10 µM; 9% of 200,000 active; AID 1063; in the data active = inhibition above about 50%;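 also: promastigotes grown with compound for 44 hours at 28 °C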
Arbovirus inh = arbovirus infection inhibition | AID 1251 | 0.37% of 200,000 active | inhibition, % at 10 µM | arbovirus infection cell-based antiviral screen; in the data active = inhibition above about 30%
WT yeast gro inh = growth inhibition of WT yeast, mitochondrial fusion screen; mitochondrial fusion phenotypic screen, WT strain; inhibition, % at 10 µM; 2.1% of 190,000 active; AID 1362; in the data active = inhibition above about 58%; tested in S. cerevisiae
The depositor's hits bear a star; · = no result given. This is a sample that favours compounds with a hit; in the whole collection about 12% have one here.

SMILES	CHOP inhibitor	L major viab	Arbovirus inh	WT yeast gro inh
O=[N+]([O-])c1ccc(Cl)cc1Sc1nc2ccccc2o1	1.5	27.8	-20.5	-10.1
O=C(O)CSc1cc(C(=O)c2ccccc2O)cn2c(=O)c3c4c(sc3nc12)CCCC4	89.4*	·	·	·
Cc1cc2ncn(/N=C/c3ccc([N+](=O)[O-])s3)c2cc1C	2.6	100.4*	-27.6	85.8
CCCC(c1nnnn1C(C)(C)CC)N1CCN(C2CCCC2)CC1 (stereo not drawn)	-14.0	20.3	0.4	4.6
CC(C)Nc1ccc(C(CC(N)=O)NC(=O)Cc2ccc(Cl)cc2)cc1[N+](=O)[O-] (stereo not drawn)	-18.9	·	·	·
O=C(NC(=S)NNC(=O)c1cnccn1)c1ccc(F)cc1	52.6	100.4*	-28.5	-4.0
CCOc1ccc(NC(=S)NN(C)C(=S)Nc2ccc(OCC)cc2)cc1	24.7	-8.6	-8.3	65.4*
CCOC(=O)C(=O)NNc1ccccc1C	7.9	71.7*	-34.0	27.5
COCCn1nnnc1C(C(C)C)N1CCSCC1 (stereo not drawn)	-17.6	-7.8	-4.2	-6.4
COc1cccc(CC2(CO)CCN(Cc3cccn3-c3cccnc3)CC2)c1	15.8	-3.8	5.6	-7.9
COc1ccc(OC)c(C(=O)c2coc3ccc(O)cc23)c1	15.9	-0.8	-1.6	-6.5
CCCC1=C(C(=O)OCC)C(c2cccnc2)n2nc(C)nc2N1 (stereo not drawn)	-0.5	·	·	·
COc1ccccc1NC(=O)Nc1ccc2c(c1)nc(C)n2C	-8.5	-5.1	-3.5	20.8
Cc1ccc(C(=O)N/C(=C/c2ccc(-c3cccc([N+](=O)[O-])c3)o2)C(=O)NC(C)(C)C)cc1	51.2	82.4*	13.1	26.8
O=C(O)CCC(=O)Nc1ccc(Br)cn1	5.3	-8.7	7.3	-5.1
COc1cc2nc3c4ccccc4n(CC#N)c3nc2cc1OC	46.4	-2.0	-1.5	-2.5
CC1=C(C#N)C(Nc2ccc(Cl)cn2)(C(F)(F)F)C(=O)N1 (stereo not drawn)	37.0	10.0	-0.6	-4.7
CCC/C(=N/NC(=O)c1ccccc1Cl)c1ccccc1	-1.6	95.1*	-8.1	-16.0
O=C(C1CCN(C2CCN(C/C(Cl)=C/c3ccccc3)CC2)CC1)N1CCOCC1	-5.3	96.9*	-4.5	8.0
CCOC(=O)N1CCN(c2cc(N3CCOCC3)c(F)cc2[N+](=O)[O-])CC1	2.4	1.2	-0.4	6.0
CN1C(=C2C(=O)OC(C)(C)OC2=O)Sc2ccccc21	17.0	99.5*	-9.2	0.3
COc1ccc(N2CCN(C(=O)CSc3ncccc3-c3nc4ccccc4[nH]3)CC2)cc1	43.3	57.8*	-1.9	17.6
COc1ccccc1N1CCN(C(CNC(=O)C2CCCCC2)c2cccnc2)CC1 (stereo not drawn)	-7.9	51.0*	-3.0	4.8
CC(C)CC(=O)N/C(N)=N/c1nc2ccccc2o1	-30.3	·	·	·
CC(C)Oc1ccc(C(=O)NC(=S)Nc2ccc(Cl)c(C(=O)O)c2)cc1	4.6	·	·	·
SMILES	CHOP inhibitor	L major viab	Arbovirus inh	WT yeast gro inh
COc1ccc(CN2CCOCC2)cc1Br	-14.6	-3.3	-1.5	4.7
Cc1cc(NC(=O)c2ccccc2)nc2c1c(=O)oc1ccccc12	9.5	1.8	-8.3	2.5
CCNc1nc(ON=C(C)C)nc(N(C)C)n1	10.1	-5.8	2.3	-1.0
COc1ccc(OC)c(NC(=O)CC2SC(=Nc3ccccc3)N(CCc3ccccn3)C2=O)c1 (stereo not drawn)	7.5	54.9*	3.3	21.7
CCOc1ccc(-c2nc(C#N)c(NCc3ccc4c(c3)OCO4)o2)cc1	78.2*	-2.8	1.1	8.8
Cc1cccnc1NC(=S)NCCc1ccccc1	-56.4	-4.7	5.4	60.9*
Cc1ccc(Sc2ccc([N+](=O)[O-])cc2[N+](=O)[O-])nc1	20.6	58.4*	-10.1	17.2
CCN(CC(=O)NC1CCS(=O)(=O)C1)S(=O)(=O)c1ccc(C)c(C)c1 (stereo not drawn)	39.8	54.9*	-5.0	-0.2
C=CCN=c1scc(-c2ccccc2)n1/N=C/c1ccccn1	7.4	11.2	31.7*	75.3*
Cc1c(NC(=O)C(C)Sc2ncnc3ccccc23)c(=O)n(-c2ccccc2)n1C (stereo not drawn)	11.9	-3.9	4.5	1.0
O=c1cc(/C=C/c2ccccc2)oc2ccccc12	73.6*	21.9	6.3	12.5
COc1ccccc1N(C)S(=O)(=O)c1ccc(C(=O)NC(C)(C)C)cc1	-10.8	1.7	0.0	-5.7
C/C(Cn1nnc([N+](=O)[O-])n1)=N\NC(=O)c1ccc(O)cc1	-16.8	·	·	·
O=C1CC(N2CCCc3ccccc32)C(=O)N1c1ccccc1 (stereo not drawn)	-16.1	0.0	2.9	-11.2
Cc1ccc(C)c(C2C(C#N)=C(N)Oc3cc(C)oc(=O)c32)c1 (stereo not drawn)	-14.1	-3.8	-0.1	-11.4
Cc1ccc2nc(Nc3nc(CSc4nnc(C)s4)cc(=O)[nH]3)nc(C)c2c1	39.2	37.9	-29.9	19.8
Cc1ccc2[nH]c(=O)c(CN(CC3CCCO3)S(=O)(=O)c3cccc4nsnc34)cc2c1 (stereo not drawn)	34.0	13.1	-6.3	-16.7
CCNc1nc(NCC)nc(SCCOC(=O)COc2ccc(Cl)cc2Cl)n1	41.5	-3.1	-1.6	77.0*
COc1cc(/C(C)=N\NC(=O)CSc2nc3ccccc3n2C)ccc1O	-5.5	·	·	·
Cc1ccc2cc(CN(Cc3ccco3)C(=S)NCC3CCCO3)c(=O)[nH]c2c1 (stereo not drawn)	7.8	12.2	-4.0	5.5
S=C(NCCCn1ccnc1)Nc1cccc(Cl)c1	-0.8	13.1	1.4	-5.8
CCN(C(=O)COC(=O)/C=C/c1c(C)nn(Cc2ccc(C)cc2)c1C)C1CCS(=O)(=O)C1 (stereo not drawn)	-2.9	0.6	11.0	-11.6
CCN1CCN(c2nc3sc4c(c3c(=O)n2-c2ccc(OC)cc2)CCCCC4)CC1	17.0	97.8*	-5.2	-3.1
CCOC(=O)c1ccc(NC(=O)CSc2nc3cccnc3n2C)cc1	37.6	1.6	12.4	-4.6
CCN(CC)C(C)C(=O)NCC1(c2ccccc2)CCOCC1 (stereo not drawn)	29.6	2.5	0.0	-12.4
SMILES	CHOP inhibitor	L major viab	Arbovirus inh	WT yeast gro inh
CCn1c(=O)c([N+](=O)[O-])c(NCC(O)c2ccccc2)c2ccccc21 (stereo not drawn)	-1.6	99.9*	19.2	-18.9
Cc1ccccc1N/N=C/c1sc(=O)n(Cc2cccc(C(=O)O)c2)c1Cl	69.6	·	·	·
O=C(COC(=O)/C=C/c1ccc(Cl)cc1)Nc1ccc2c(c1)OCCO2	54.0	51.1*	2.5	-5.0
O=C(Cn1nnc(-c2ccc(Cl)cc2)n1)NCC1CCCCC1	90.1*	-8.8	0.1	-1.7
COc1ccc2[nH]c3c(N4CCN(Cc5ccc6c(c5)OCO6)CC4)ncnc3c2c1	39.3	55.9*	-27.2	-7.5
COc1ccc2c(CC(=O)Nc3ccccc3OC)coc2c1	-0.9	-1.4	-3.4	2.5
Cc1cc(Nc2ccc3c(c2)OCCO3)c2cc(Cl)ccc2n1	14.5	100.5*	-1.8	-3.7
CCn1c(SCC(=O)Nc2cc3oc4ccccc4c3cc2OC)nnc1-c1cccs1	30.7	65.9*	9.7	29.5
CCn1c(=O)c(C(=O)NC(C)C)c(O)c2ccccc21	72.3*	2.6	-9.7	1.9
COc1ccc(NC(=O)Cc2ccc(C)cc2)c([N+](=O)[O-])c1	-5.0	90.7*	4.2	-6.7

Bioassay records: PubChem, several laboratories
